Experimental data as given in PubChem BioAssay (NCATS).
Inconclusive results are not listed. A call without a number means that no potency is given here. Values without a mark were called inactive. The source made the active and inactive calls. Unless noted, the call rests on the fitted dose curve; in most records, active means well fitted curve in the direction sought with a large enough effect; inconclusive means small, poorly fitted or top-dose-only effect, or another doubt; inactive means no such curve, though single readings can be large; an effect the other way counts as inactive or inconclusive. Numbered stars: 1 amine (or outer) side, 2 acyl side, 3 side chain; on linkers, the order of the positions; unused ones are H or OH. Bridge positions count the residues as written; N and C are the ends. Square brackets hold non-standard residues; d marks the D form. Peptide text beside a SMILES is read from it. I, II: the chains in the order shown. Actinocin(9to1) = Cc1c2oc3c(C)ccc(C(=O)[*:1])c3nc-2c(C(=O)[*:2])c(N)c1=O; NMeV = CN[C@H](C(=O)O)C(C)C; Sar = CNCC(=O)O

Tests used:
[1] = target: Calcium and integrin-binding protein 1 (Homo sapiens) (UniProt Q99828); assay: Primary qHTS for Identification of Calcium Integrin Binding Protein 1 (CIB1) Competitor (AID 1508620);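 further: GST tagged CIB1 binding a fluorescein labelled alphaIIb integrin peptide tracer; top concentration of the series differs between compounds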
Chain of Calcium and integrin-binding protein 1 (Homo sapiens) (Q99828 whole entry, looked up): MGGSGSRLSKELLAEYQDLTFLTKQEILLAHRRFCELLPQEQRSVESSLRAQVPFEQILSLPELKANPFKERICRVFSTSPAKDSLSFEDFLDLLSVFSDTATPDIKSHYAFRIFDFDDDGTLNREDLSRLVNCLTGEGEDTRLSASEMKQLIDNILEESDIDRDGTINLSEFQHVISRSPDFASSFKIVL
Outline: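 Fluorescence polarization competition: GST-tagged CIB1 (1 uM final) preincubated with compound 15 min at room temperature, then FITC-labelled alphaIIb peptide (100 nM final) added. After 15 min at room temperature, polarization read at Ex 480/Em 540.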

[2] = Primary qHTS for small molecule stabilizers of the endoplasmic reticulum resident proteome: Secreted ER Calcium Modulated Protein (SERCaMP) assay (AID 1508630)
Outline: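 GLuc-SERCaMP-expressing SH-SY5Y cells, pretreated 16 h with compound, are challenged with thapsigargin to empty ER calcium stores; after 4 h, coelenterazine is added directly to the medium and luminescence is imaged.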

[3] = A High-Content qHTS Against Drug Library for the Identification of Small Molecules that Inhibit DYT1 Early Onset Primary Dystonia-Associated Cell Pathology (AID 1645839; calls by dose curve; further: series mostly up to about 46 µM)
Outline: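 Flp-In T-REx 293 cells with tetracycline-inducible EGFP-delE hTOR1A (WT EGFP-hTOR1A as reference), 800 cells/well; compound added with tetracycline, 48 h at 37 C. Fixed, permeabilized cells imaged; %pathology (punctate TorsinA) primary, cell count counterscreen.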

[4] = target: Cytochrome P450 2C9 (Homo sapiens) (UniProt P11712); assay: Cytochrome P450 family 2 subfamily C member 9 (CYP2C9) small molecule antagonists: luciferase biochemical (cell-free) qHTS assay (AID 1645842; active means well fitted curve in the direction sought with a large enough effect in the repeat runs; an effect the other way counts as inactive or inconclusive; further: nearly all actives have a fitted effect of over 55% in size; further: potency means the concentration at half of the fitted maximal effect)
Chain of Cytochrome P450 2C9 (Homo sapiens) (P11712 whole entry, looked up): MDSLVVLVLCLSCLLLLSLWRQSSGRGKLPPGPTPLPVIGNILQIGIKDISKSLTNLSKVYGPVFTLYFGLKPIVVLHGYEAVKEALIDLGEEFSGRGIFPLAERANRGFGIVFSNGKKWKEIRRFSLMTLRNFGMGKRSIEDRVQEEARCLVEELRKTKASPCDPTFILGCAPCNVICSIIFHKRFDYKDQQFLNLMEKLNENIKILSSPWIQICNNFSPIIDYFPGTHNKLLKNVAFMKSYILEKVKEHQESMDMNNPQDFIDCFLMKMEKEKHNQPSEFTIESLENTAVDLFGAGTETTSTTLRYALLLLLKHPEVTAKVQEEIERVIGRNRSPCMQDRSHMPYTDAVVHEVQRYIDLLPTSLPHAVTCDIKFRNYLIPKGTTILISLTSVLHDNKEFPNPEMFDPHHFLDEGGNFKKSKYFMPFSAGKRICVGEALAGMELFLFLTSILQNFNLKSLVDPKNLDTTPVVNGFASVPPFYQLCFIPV
Outline: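 Luminescence, after 20 min with luciferin detection reagent, reflected CYP2C9 turnover during a 1 h NADPH-driven reaction at 37C. Enzyme-substrate mix contained 0.4% bovine serum albumin and was preincubated with compound 10 min at room temperature.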

[5] = target: Cytochrome P450 2D6 (Homo sapiens) (UniProt P10635); assay: Cytochrome P450 family 2 subfamily D member 6 (CYP2D6) small molecule antagonists: luciferase biochemical (cell-free) qHTS assay (AID 1645840; active means well fitted curve in the direction sought with a large enough effect in the repeat runs; an effect the other way counts as inactive or inconclusive; further: nearly all actives have a fitted effect of over 55% in size; further: potency means the concentration at half of the fitted maximal effect)
Chain of Cytochrome P450 2D6 (Homo sapiens) (P10635 whole entry, looked up): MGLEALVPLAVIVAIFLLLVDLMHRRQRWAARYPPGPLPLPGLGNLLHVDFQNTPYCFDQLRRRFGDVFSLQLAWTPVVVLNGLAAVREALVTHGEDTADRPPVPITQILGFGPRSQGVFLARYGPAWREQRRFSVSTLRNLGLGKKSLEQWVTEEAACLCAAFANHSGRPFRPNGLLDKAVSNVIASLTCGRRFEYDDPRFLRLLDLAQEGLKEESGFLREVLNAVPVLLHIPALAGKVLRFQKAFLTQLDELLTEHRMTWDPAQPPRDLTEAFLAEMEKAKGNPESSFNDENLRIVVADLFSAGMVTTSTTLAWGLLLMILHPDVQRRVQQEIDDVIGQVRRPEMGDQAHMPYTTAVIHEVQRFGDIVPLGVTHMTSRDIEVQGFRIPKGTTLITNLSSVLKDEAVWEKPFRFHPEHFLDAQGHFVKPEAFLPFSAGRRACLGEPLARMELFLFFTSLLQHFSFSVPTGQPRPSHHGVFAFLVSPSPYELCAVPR
Outline: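 P450-Glo luminescent screen: recombinant CYP2D6 enzyme–proluciferin substrate mix preincubated with compound 10 min at room temperature, then NADPH regeneration added for 1 h at room temperature. Detection reagent added for 20 min; luciferin light read as relative luminescence units.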

[6] = target: Cytochrome P450 3A4 (Homo sapiens) (UniProt P08684); assay: Cytochrome P450 family 3 subfamily A member 4 (CYP3A4) small molecule antagonists: luciferase qHTS assay (AID 1645841; active means well fitted curve in the direction sought with a large enough effect in the repeat runs; an effect the other way counts as inactive or inconclusive; further: nearly all actives have a fitted effect of over 45% in size)
Chain of Cytochrome P450 3A4 (Homo sapiens) (P08684 whole entry, looked up): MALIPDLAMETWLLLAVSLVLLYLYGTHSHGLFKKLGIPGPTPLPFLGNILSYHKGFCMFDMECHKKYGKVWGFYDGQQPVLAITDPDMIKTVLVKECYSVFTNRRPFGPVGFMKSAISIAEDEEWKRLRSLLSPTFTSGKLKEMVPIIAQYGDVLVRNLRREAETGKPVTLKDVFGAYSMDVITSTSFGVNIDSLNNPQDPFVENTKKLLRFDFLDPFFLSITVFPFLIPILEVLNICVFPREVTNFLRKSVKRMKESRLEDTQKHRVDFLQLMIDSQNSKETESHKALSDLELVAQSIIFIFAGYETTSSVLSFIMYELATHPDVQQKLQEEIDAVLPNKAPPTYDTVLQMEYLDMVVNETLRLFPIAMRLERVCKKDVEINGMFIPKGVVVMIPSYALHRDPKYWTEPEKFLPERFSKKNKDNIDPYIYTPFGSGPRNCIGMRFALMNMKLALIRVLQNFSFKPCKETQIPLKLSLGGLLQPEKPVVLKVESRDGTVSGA
Outline: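 P450-Glo CYP3A4 enzyme with proluciferin substrate preincubated 10 min with compound at room temperature, then NADPH regeneration 1 h. Luciferin detection reagent added for 20 min; luminescence recorded. Ketoconazole positive control.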

Row | SMILES | Potency [1] | Potency [2] | Potency [3] | Potency [4] | Potency [5] | outcome [6]
1 | CC(=O)Oc1ccc2c(c1)CC[C@@H]1[C@@H]2CC[C@]2(C)[C@@H](O)CC[C@@H]12 | inactive | inactive | inactive | inactive | – | –
2 | OC[C@@H](O)[C@@H](O[C@@H]1O[C@H](CO)[C@H](O)[C@H](O)[C@H]1O)[C@H](O)[C@@H](O)CO | inactive | inactive | inactive | inactive | – | –
3 | C[C@@H]1C[C@H]2[C@@H]3CCC4=CC(=O)C=C[C@]4(C)[C@@]3(F)[C@@H](O)C[C@]2(C)[C@H]1C(=O)CO | inactive | inactive | inactive | 11 µM (active) | inactive | –
4 | COC(=O)[C@@H]1CC2=CC(=O)CC[C@]2(C)[C@@]23O[C@@H]2C[C@@]2(C)[C@@H](CC[C@@]24CCC(=O)O4)[C@H]13 | inactive | inactive | inactive | inactive | – | –
5 | Cc1c(N(C)CS(=O)(=O)O)c(=O)n(-c2ccccc2)n1C | inactive | inactive | inactive | inactive | inactive | –
6 | CC1(C)OC[C@@H](COC(=O)CCc2ccc(OC[C@@H](O)CNCCNC(=O)N3CCOCC3)cc2)O1 | inactive | inactive | inactive | inactive | – | –
7 | CC[N+](CC)(CCNC(=O)C(=O)NCC[N+](CC)(CC)Cc1ccccc1Cl)Cc1ccccc1Cl | inactive | inactive | inactive | inactive | – | –
8 | C[C@H]1C[C@H]2[C@@H]3CCC4=CC(=O)C=C[C@]4(C)[C@@]3(Cl)[C@@H](O)C[C@]2(C)[C@@]1(O)C(=O)CO | inactive | inactive | inactive | 17.4 µM (active) | – | –
9 | O=C(COc1ccc(Cl)cc1)N1CCN(Cc2ccc3c(c2)OCO3)CC1 | inactive | inactive | – | 12.3 µM (active) | 0.436 µM (active) | –
10 | CCN1CCC[C@H]1CNC(=O)c1c(OC)ccc(Br)c1OC | inactive | inactive | inactive | inactive | – | –
11 | COc1c(C)c2c(c(O)c1C/C=C(\C)CCC(=O)O)C(=O)OC2 | inactive | inactive | inactive | inactive | – | –
12 | C[C@]12C=CC(=O)C=C1[C@@H](F)C[C@@H]1[C@@H]2[C@@H](O)C[C@@]2(C)[C@H]1CC[C@]2(O)C(=O)CO | inactive | inactive | inactive | inactive | – | –
13 | CC(C)NC[C@@H](O)COc1cccc2ccccc12 | inactive | inactive | inactive | inactive | – | –
14 | CCN(CC)CCNC(=O)COc1ccc(Cl)cc1 | inactive | inactive | inactive | inactive | – | –
15 | CCCCCCC[N+](CC)(CC)CCCCc1ccc(Cl)cc1 | inactive | inactive | inactive | inactive | – | –
16 | CC(O)(P(=O)(O)O)P(=O)(O)O | inactive | inactive | inactive | inactive | – | –
17 | Cc1c2oc3c(C)ccc(C(=O)N[C@@H]4C(=O)N[C@H](C(C)C)C(=O)N5CCC[C@H]5C(=O)N(C)CC(=O)N(C)[C@@H](C(C)C)C(=O)O[C@@H]4C)c3nc-2c(C(=O)N[C@@H]2C(=O)N[C@H](C(C)C)C(=O)N3CCC[C@H]3C(=O)N(C)CC(=O)N(C)[C@@H](C(C)C)C(=O)O[C@@H]2C)c(N)c1=O (I: T[dV]P[Sar][NMeV] / II: T[dV]P[Sar][NMeV]; ester I:1-I:C, II:1-II:C; linker I:N-II:N via Actinocin(9to1)) | inactive | inactive | inactive | inactive | inactive | –
18 | CCCCCC=CCC=CCCCCCCCC(=O)OCC | inactive | inactive | inactive | 9.77 µM (active) | – | –
19 | O=C(CCN1CCC(c2ccccc2)C1)c1ccc2c(c1)OCCO2 (configuration not stated) | inactive | inactive | – | inactive | 0.977 µM (active) | inactive
20 | CCN(CC)CCOc1ccc(C(O)(Cc2ccc(Cl)cc2)c2ccc(C)cc2)cc1 (configuration not stated) | inactive | inactive | – | – | 0.617 µM (active) | –
21 | C[C@]12CC[C@H]3[C@@H](CCC4=CC(=O)CC[C@@]43C)[C@@H]1CC[C@@H]2C(=O)CO | inactive | inactive | inactive | inactive | inactive | –
22 | COc1ccc(C2C(=O)c3ccccc3C2=O)cc1 | inactive | inactive | inactive | inactive | inactive | –
23 | O=S1(=O)c2cccc3cccc(c23)N1CCCN1CCN(c2ccc(F)cc2)CC1 | inactive | inactive | inactive | inactive | 3.47 µM (active) | –
24 | CO/N=C1\CN(c2nc3c(cc2F)c(=O)c(C(=O)O)cn3C2CC2)CC1CN (configuration not stated) | inactive | inactive | inactive | inactive | inactive | –
25 | NCCc1ccn[nH]1 | inactive | inactive | inactive | inactive | inactive | –
26 | CC(=O)OCC(=O)NCCCOc1cccc(CN2CCCCC2)c1 | inactive | inactive | inactive | inactive | – | –
27 | Cc1cc(O)c(C(C)C)cc1Cl | inactive | inactive | inactive | 21.9 µM (active) | 12.3 µM (active) | –
28 | CN=C(NC#N)Nc1ccc(C2=NNC(=O)CC2C)cc1 (configuration not stated) | inactive | inactive | inactive | inactive | inactive | –
